In PubChem BioAssay AID1239 (SRMLSC, 2008):
In all, about 190,000 compounds went through this assay and about 3,100 (1.6%) were called active. Rule as the data show it: active = fold change above about 3.3; inconclusive = no clear call, values can overlap the other calls; inactive = below that. The sample as a whole holds a higher share of actives than the screen did.

Experiment: activators of NF-kB expression in neurons, primary screen, cell-based, HTS (AID 1239)
Conditions: human neuronal cells, NF-kB reporter expression; at 12.5 µM; hits give high values

Fold change, inactive:
Cc1cc(=O)n2[nH]c(-c3sccc3-n3c(C)ccc3C)cc2n1 1.08
Cc1ccc(-c2csc(NNC(=O)c3ccccc3)n2)cc1 0.64
COc1ccc(CNC(=O)COC(=O)/C=C/c2ccc(S(=O)(=O)N3CCOCC3)cc2)cc1 1
CC(=O)NC1C(Oc2ccc(C=O)cc2)OC(COC(C)=O)C(OC(C)=O)C1OC(C)=O (configuration not stated) 1.36
COc1cccc(CN(C)CC(=O)Nc2ccccc2C(=O)Nc2ccccc2)c1 0.95
COc1ccc(/C=N/NC(=O)c2cccc(C(F)(F)F)c2)cc1 0.86
COc1ccc(C(=O)NC2CCN(C(=S)Nc3ccccc3)CC2)cc1 1.12
Cc1cc(=O)oc(C)c1C(=O)N1CCCCC1 1.16
COc1ccc(NC(=O)CSc2nc(C)cs2)cc1 1.38
CC(C)(C)C(=O)CN1C2=NCCN2c2ccccc21 1.09
COc1ccc(-c2cn3cccnc3n2)cc1 2.19
Cn1c(=N)n(CC(O)c2cccs2)c2ccccc21 (configuration not stated) 1.08
CCCCCC(=O)Nc1ccc(-c2cn3cccnc3n2)cc1 0.94
CC(C)(C)n1ncc2c(=O)n(Cc3ccc(Cl)cc3)cnc21 1.03
COc1ccc(OC)c(NC(=O)CN2CCN(C(=O)c3ccco3)CC2)c1 1.07
Cc1cccc(NC(=S)NCCc2ccc(F)cc2)c1C 1.04
Cc1cc(Cl)ccc1OCCCC(=O)NCc1ccccn1 1.09
Cc1cc(NC(=O)CSCc2ccccc2C)no1 1.25
NC(=O)Cc1nc2scc(-c3ccc(Cl)cc3)c2c(=O)[nH]1 0.99
O=C(NCc1ccccc1)C1CCCN(c2nc3ccsc3c(=O)s2)C1 (configuration not stated) 1.06
COc1ccc(OC)c(Nc2nc(-c3ccc(O)c(O)c3)cs2)c1 1.32

Fold change, active:
Cc1nc(-c2ccc(NC(=O)c3cccs3)cc2)cs1 5.59
CC(C)c1ccc(C(=O)NCCCc2ccccc2)cc1 4
C/C(=N\Nc1ncc(Cl)cc1Cl)c1cccs1 4.91
COc1ccc(NC(=O)Nc2ccc3nsnc3c2)cc1 3.98
CN1CCN(Cc2nc3c(c(=O)n(C)c(=O)n3C)n2Cc2cccc3ccccc23)CC1 3.6
CSc1ccc(/C=N/NC(=O)c2cccc(Cl)c2)cc1 3.71
